Source: PubChem
IL-1B inflam inh: inhibitors of inflammasome signaling (IL-1 beta secretion) | THP-1 LPS/ATP IL-1B secretion, AlphaLISA, 16 h; hits give low values | activity change, % at 57.5 µM | 360,000 compounds, 4.7% hits | AID 743279; in the data active = activity change below about -50%; inconclusive = mostly about -30% to -49%; also: % is scaled to controls: 0 for no effect and ±100 for the full control effect
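Secreted IL-1B measured by AlphaLISA bead assay after 16 h compound exposure of THP-1 cells; compounds (final up to 57.5 uM) added 1 h before LPS (250 ng/mL) and ATP (1.25 mM) stimulation; lower signal means less secretion.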
MCF10A rerep: inducers of DNA re-replication in MCF 10A breast cells. Potency, µM (doses to about 46.1 µM), for the others: at the highest dose activity, positive = re-replication, actives largely listed as activators. 350,000 compounds, 2.9% hits. MCF 10A DNA re-replication, Hoechst nuclear intensity, 48 h; also: potency is read from the fitted curve at half-maximal effect; % of control where 0% means no effect; nearly all actives have a fitted effect of over 50% in size
SW480 rereplic: inducers of DNA re-replication in SW480 colon cancer cells; SW480 DNA re-replication, Hoechst DNA content imaging, 48 h; Potency, µM (top dose mostly 46.1 µM), without a hit: at the top dose re-replication activation, most hits filed as activators; 340,000 compounds, 1.8% hits; AID 624297; also: potency is read from the fitted curve at half-maximal effect; % of control where 0% means no effect; nearly all actives have a fitted effect of over 55% in size
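250 cells/well; 23 nL cpd via pin tool; 48 hr, 37 C, 5% CO2; Hoechst 40 min; imager read of total nuclear intensity, ex 405/em 500-530 nm.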
KB-V1 cytotox: kills drug-selected multidrug resistant KB-V1 cells; 400,000 compounds, 3.4% hits; AID 1347076; Potency, µM (series often up to 46.1 µM), hits mostly cytotoxic; KB-V1 MDR cells viability, CellTiter-Glo, 72 h; also: potency is read from the fitted curve at half-maximal effect; % is scaled to controls: 0 for no effect and ±100 for the full control effect; nearly all actives have a fitted effect of over 60% in size
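KB-V1 MDR subline cells in DMEM (phenol-red free, 10% FBS) exposed to compounds in qHTS concentration series for 72 h at 37 degrees C. Viability read by CellTiter-Glo luminescence; concentration-effect curves fitted after normalization and correction.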
KB-3-1 cytotox: kills parental KB-3-1 adenocarcinoma cells | KB-3-1 viability, CellTiter-Glo ATP luminescence, 72 h | 400,000 compounds, 1.4% hits | Potency, µM (top dose mostly 46.1 µM), usual class: cytotoxic; also: potency is read from the fitted curve at half-maximal effect; % is scaled to controls: 0 for no effect and ±100 for the full control effect; nearly all actives have a fitted effect of over 60% in size
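Viability of parental KB-3-1 cells, measured by CellTiter-Glo luminescence, followed a 72 h incubation at 37 °C with pinned compounds in phenol-red-free DMEM containing 10% FBS.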
* hit, by the source's call; i = inactive; ? = inconclusive; . = no result shown; [ ] = another dose, or the depositor's remark. Compounds with a hit are over-represented: about 9.9% of the library has one in this group of screens. Unless noted, calls follow the shape of the dose curve; as a rule, active = well fitted curve in the direction sought with a large enough effect; inconclusive = small, poorly fitted or top-dose-only effect, or another doubt; inactive = no such curve, though single readings can be large; an effect the other way counts as inactive or inconclusive.

SMILES | IL-1B inflam inh | MCF10A rerep | SW480 rereplic | KB-V1 cytotox | KB-3-1 cytotox
O=C(OCc1cn([C@@H]2C[C@H](c3ccc(Cl)cc3)N(C(=O)C3CCCCC3)C[C@H]2O)nn1)c1ccccc1 | -20 | . | . | i | i
CCN(C(=O)COC(=O)/C=C/c1cccc([N+](=O)[O-])c1)c1ccccc1 | 0 | -3% | 6% | i | i
O=C(CN1C(=O)S/C(=C\C=C\c2ccccc2)C1=O)Nc1ccc(O)cc1 | -54* | 2% | 1% | i | i
CCCCNc1c(-c2cccc(SC(C)CC)c2)nc2ccc(Cl)cn12 (stereo unspecified) | -2 | ? | -6% | ? | ?
Cc1ccc(S(=O)(=O)N2CCCCC2)cc1NC(=O)CSCC(=O)O | 8 | 5% | -1% | i | i
CCOC(=O)N/N=C/c1cn(CCCOc2ccccc2)c2ccccc12 | -29 | 12% | ? | ? | i
Cc1cccc(C)c1Nc1nnc(SCc2nc3ccccc3c(=O)[nH]2)s1 | 29 | ? | ? | i | i
CCCCNc1c(-c2ccc(-c3ccc(C(C)=O)cc3)c(OC)c2)nc2cc(C)ccn12 | -51* | ? | ? | ? | ?
C=CCn1c(SCc2cc(C(C)=O)ccc2OCC)nc2ccccc2c1=O | 51 | 1µM* | 1.8µM* | 2.3µM* | 1.2µM*
Cc1cc(C(=O)COC(=O)c2ccc3c(c2)NC(=O)CS3)c(C)n1CC1CCCO1 (stereo unspecified) | 5 | ? | ? | 12µM* | i
COCCNC(=O)NC1(C(F)(F)F)Oc2ccc(Cl)cc2O1 (stereo unspecified) | 0 | 15% | 3% | ? | 23µM*
CCC(=O)Nc1cccc(C(=O)/C=C/c2ccccc2)c1 | -117* | 8.2µM* | ? | i | ?
CSc1ncccc1C(=O)Nc1cccc(S(=O)(=O)N(C)c2ccccc2)c1 | -3 | 5% | -4% | i | ?
CC(C)CSc1nc2ccccc2[nH]1 | -5 | 0.58µM* | ? | ? | i
COc1ccc(C2CC(c3ccccc3)=NN2C(=O)COC(=O)C2(C)CC2(Cl)Cl)cc1 (stereo unspecified) | -68* | 7% | 8% | i | i
CCOP(=O)(OCC)C(Cc1ccc(OC)c(OC)c1)N=C(c1ccccc1)c1ccccc1 (stereo unspecified) | -11 | . | . | 15µM* | i
CNc1nc(-c2c[nH]c3ccccc23)cs1 | ? | 23% | 4% | i | i
Cc1ccc(S(=O)(=O)Nc2ccc3cc([N+](=O)[O-])ccc3c2[N+](=O)[O-])cc1 | -6 | ? | -1% | ? | ?
COc1ccccc1NC(=O)/C=C\c1ccco1 | 20 | 6% | -1% | i | i
COc1ccc(OC)c(NC(=O)c2nc(S(=O)(=O)Cc3ccccc3F)ncc2Cl)c1 | . | . | . | i | ?
Cc1ccc(C(=O)NCCN(C)C)c(C)c1 | 12 | 0% | -4%[9.22 µM] | i | i
Cc1ccc2c(c1)/C(=C/c1ccccc1F)C(=O)N2 | -5 | 6% | -12% | i | i
COc1ccc([C@H]2CC(=O)C=C(c3c(OC)cccc3OC)C2)cc1 | 0 | 1.2µM* | 18µM* | ? | ?
O=C(/C=C/c1ccc(-c2ccccc2)o1)c1ccccc1 | -99* | ? | 3% | i | i
Cc1cccc(N2CCN(c3nc(C)cc(C)c3C#N)CC2C)c1 (stereo unspecified) | -22 | 18µM* | ? | i | ?
SMILES | IL-1B inflam inh | MCF10A rerep | SW480 rereplic | KB-V1 cytotox | KB-3-1 cytotox
CCOC(=O)c1[nH]c2c(c1C)C(=O)CC(c1ccc(OC)c(OC)c1)C2 (stereo unspecified) | 0 | -3% | -5% | i | i
COC(=O)CN(C#N)c1nc(NC(C)C)nc(OC)n1 | 0 | 1% | -3% | i | i
CC(=O)Nc1ccc(NC(=O)CSc2ccc3nnc(-c4cccnc4)n3n2)cc1 | 4 | -42% | -6% | i | i
Nc1ncnc2c1C1(CCCCC1)Cc1ccccc1-2 | 0 | 1% | 1% | 23µM* | ?
Cc1ccc(O)c(-c2cc(-c3ccccc3C)[nH]n2)c1 | -95* | ? | ? | ? | ?
CC(=O)Nc1cccc(-c2ccnc3c2CC(C(=O)NCc2ccc(F)c(F)c2)O3)c1 (stereo unspecified) | 63 | . | . | ? | 7.3µM*
COc1ccc(C(=O)C[n+]2cc(Br)cc(Br)c2)cc1 | . | . | . | i | i
O=C(CCCN1C(=O)/C(=C\c2ccccc2)SC1=S)Nc1ccc(O)cc1 | -105* | ? | ? | ? | ?
Cc1nn(CC(=O)NCC(C)c2ccccc2)c(=O)c2cc3ccccc3n12 (stereo unspecified) | . | . | . | i | i
CCOc1ccccc1OCC(=O)Nc1nnc(C)s1 | -58* | ? | -2% | i | i
CCCCN(CC)Cc1ccc(CNC(=S)Nc2c(C)cc(C)cc2C)o1 | 0 | 13% | -7% | ? | i
Cc1cc(Nc2ccccc2Cl)nc(-c2ccccc2O)n1 | -70* | ? | ? | i | i
O=C(CSc1nnnn1-c1ccc2c(c1)OCCO2)Nc1nc2c(s1)CCCC2 | ? | 2% | -15% | 16µM* | i
CCCCOP(=O)(OCCCC)C(Nc1ccccc1)c1ccc2c(c1)OCO2 (stereo unspecified) | -28 | ? | -60% | 7.3µM* | ?
COc1cc2c(-c3ccc(C)cc3)nc3c(c(C)nn3-c3ccccc3)c2cc1OC | . | . | . | ? | i
COc1cc(C(=O)N2CCN(C(=O)c3cc(-c4ccccc4)n[nH]3)CC2)cc(OC)c1OC | -24 | 25% | -15% | i | i
CC12CN(NC(=O)c3ccccc3F)C3(C#N)CC1CCC23C (stereo unspecified) | 11 | 3% | 1% | i | i
C/C(=N\NC(N)=S)c1ccc2c(c1)OCCO2 | 3 | 0% | -9% | ? | ?
COc1cccc(OCC(O)CN2CCN(C)CC2)c1 (stereo unspecified) | -18 | -19% | -8% | i | i
N=c1c(C(=O)NC2CCCC2)cc2c(=O)n3ccccc3nc2n1CCN1CCOCC1 | 5 | ? | 2.8µM* | i | i
